# Compound activity (PubChem BioAssay)
# D2 PAM-1 – D2 dopamine receptor (human) potentiation. P14416. HEK293 T-REx D2, calcium flux, EC20 dopamine potentiation. potentiation, % at 10 µM. hit rate 0.34% among 340,000. AID 485347;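 active = potentiation over 3 SD above the plate norm, cut at about 30% in these data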; note: 0% is about no effect
# Target sequence (P14416 whole entry, looked up): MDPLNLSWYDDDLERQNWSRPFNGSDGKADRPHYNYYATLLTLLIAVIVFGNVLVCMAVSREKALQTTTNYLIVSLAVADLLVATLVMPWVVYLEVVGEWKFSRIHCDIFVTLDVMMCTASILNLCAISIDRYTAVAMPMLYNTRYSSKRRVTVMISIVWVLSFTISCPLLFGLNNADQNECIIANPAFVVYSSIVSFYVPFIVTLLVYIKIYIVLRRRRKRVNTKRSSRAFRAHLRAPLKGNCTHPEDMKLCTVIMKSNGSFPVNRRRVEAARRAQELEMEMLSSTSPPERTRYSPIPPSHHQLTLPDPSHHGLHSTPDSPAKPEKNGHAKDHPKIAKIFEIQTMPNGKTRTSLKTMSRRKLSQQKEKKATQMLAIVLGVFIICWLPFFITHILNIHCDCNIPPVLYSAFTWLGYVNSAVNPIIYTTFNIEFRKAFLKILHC
#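 Primary screen. Calcium kinetics in induced HEK293 T-REx D2 cells: compound pre-addition 180 s, EC20 dopamine, 180 s more.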
# D2 ag-1 – human D2 receptor agonism in beta-arrestin assay | AID 624465 | P14416 | hit rate 0.084% among 360,000 | DiscoveRx PathHunter D2 beta-arrestin, luminescence, 90 min; 100% = 57 uM dopamine signal | activation, % (no concentration beside the values); in the data active = activation above about 40%; inconclusive = between about 15% and that limit
#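 DiscoveRx PathHunter D2 beta-arrestin cells (2,100/well) attached overnight, then compound-stimulated 90 min at 37 C in HBSS/10 mM HEPES/0.1% Tween-20 buffer; beta-galactosidase complementation read by luminescence after 1 h at ambient temperature. Dopamine 57 uM final (EC100) as control.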
# D2 ag-2 – D2 dopamine receptor (human) agonism; HEK293 T-REx D2 cells, calcium flux agonist mode; activation, % at 2 µM; hit rate 0.53% among 340,000;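 active = activation over 3 SD above normal in the single-dose calcium agonist read, cut at about 30% in these data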; note: 0% is about no effect
#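 Agonism scored from kinetic calcium signal (1 read/sec, 180 s) following compound pin transfer, after a 10 s baseline. Cells: HEK293 Trex line expressing inducible D2 receptor coupled to calcium, dye-loaded after overnight culture at 30 C.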
# D2 antag – D2 dopamine receptor (human) antagonism. P14416. HEK293 TREx D2 cells, calcium flux, dopamine EC80. inhibition, % at 10 µM. hit rate 2% among 340,000. AID 485344; in the data active = inhibition above about 30%; inactive = below that, where a call was filed; note: 0% is about no effect
#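 Antagonism is scored as inhibition of an EC80 dopamine-evoked calcium signal in a force-coupled, tetracycline-inducible HEK293 T-REx D2 line, with compound present 180 s before agonist.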
# D2 PAM-2 – positive allosteric modulators of human D2 dopamine receptor; P14416; DiscoveRx D2 beta-arrestin cells, luminescence, 90 min; 100% = 57 uM dopamine signal; potentiation, % (no concentration beside the values); hit rate 0.23% among 360,000; AID 624464; in the data active = potentiation above about 50%; inconclusive = mostly about 30% to 49%
#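 PathHunter beta-arrestin assay in DiscoveRx D2 cells. Compounds were added with an EC20 of dopamine (50 nM final) for 90 min at 37 deg C. Luminescence was read 1 h after detection reagent, with 57 uM dopamine as the EC100 control.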
# Starred values were filed as active, the others as inactive; u = inconclusive; x = no result given. An excerpt weighted towards active compounds, which were near 2.4% of everything screened.
SMILES,D2 PAM-1,D2 ag-1,D2 ag-2,D2 antag,D2 PAM-2
CCCN[C@H]1CCc2nc(N)sc2C1,x,74*,x,x,80*
O=C(NC(=S)NCc1ccccc1)c1ccccc1,9,1,-1,36*,-8
CCOc1ccc(/C=N/OCC(=O)NCc2ccc3c(c2)OCO3)cc1OC,-8,1,-1,32*,-18
CCC(C)NCCOc1cccc(Br)c1 (stereo not given),-17,1,-1,45*,-34
Oc1c(C(c2ccccc2Cl)N2CCCC2)sc2nc(-c3ccco3)nn12 (stereo not given),6,x,-3,x,x
CCNCCC(=O)N1c2ccccc2Sc2ccc(C(F)(F)F)cc21,-24,-7,9,73*,-17
OCCN(Cc1ccccc1)CC1CC2C=CC1C2 (stereo not given),9,-2,0,37*,5
O=[N+]([O-])c1ccc(N/N=C/c2ccccc2O)cc1,4,10,4,36*,-28
CC1CCN(CC(O)CN2c3ccccc3Sc3ccccc32)CC1 (stereo not given),-26,-6,-2,71*,-56
CN(C)c1nc(SCC(=O)Nc2ccccc2)nc(N2CCOCC2)n1,2,-18,1,31*,2
Cc1nn(CCC(=O)Nc2ccc(Cl)cc2)c(C)c1S(=O)(=O)N1CCCCC1,-22,x,2,x,x
CC1=CC2=NC(=O)CC(C)(C(=O)N(CC(=O)NC3CCCC3)c3cc(C)cc(C)c3)N2C=C1 (stereo not given),10,1,0,60*,-7
O=C(c1ccccc1)N1CCc2cc(CNS(=O)(=O)c3ccc(Cl)s3)ccc21,-2,x,-1,x,x
Cc1ccnc(NC(=O)CCCc2c[nH]c3ccccc23)c1,7,-1,-1,-4,5
CCOC(=O)c1c(-c2cccc([N+](=O)[O-])c2)csc1NC(=O)C1CCCCC1,-7,7,0,1,u
COc1ccc(NC(=O)c2cc(S(=O)(=O)N3CCCC3)oc2C)cc1,31*,-4,-2,-14,-15
O=C(CSc1ccc(Br)cc1)Nc1cccc(S(=O)(=O)N2CCOCC2)c1,-8,1,0,14,5
N#CCSCC(=O)Nc1ccc(Br)cc1,0,-4,0,11,-8
O=C(COC(=O)/C=C/c1ccc(S(=O)(=O)N2CCOCC2)cc1)NCc1ccc(Cl)cc1,-15,-5,1,47*,-14
CC(C)(C)C(=O)COC(=O)c1c2c(nc3ccccc13)CCC2,39*,-5,-1,-4,-8
O=C(OCc1c(Cl)cccc1Cl)c1ccccn1,5,-2,0,35*,-16
COCCn1nnnc1CN1CCC(Cc2ccccc2)CC1,38*,-1,1,2,-16
N#C/C(=C\c1ccccc1C(F)(F)F)C(=O)Nc1ccccc1,6,1,0,-4,7
COC(=O)[C@@]1(Cc2ccc(F)cc2)[C@H]2c3cc(C(=O)N4CCCC4)n(CCO)c3C[C@H]2CN1C(=O)c1ccccc1,6,-7,0,-2,-2
O=C(Nc1ccc(Br)cc1F)c1ccc2nc(CCc3ccccc3)oc2c1,x,x,-1,x,x
SMILES,D2 PAM-1,D2 ag-1,D2 ag-2,D2 antag,D2 PAM-2
CN1CCN(CCCNC(=O)c2cn(C)c3ccc(S(=O)(=O)N(C)C)cc3c2=O)CC1,8,-1,1,-12,-4
CCOC(=O)c1ccc(OC(=O)c2cn(-c3ccc(C)cc3)c(=O)c3ccccc23)cc1,15,x,2,x,x
Cc1cc(=O)n(CCO)c(O)c1C#N,8,11,0,-15,52*
COc1ccc(OCC(=O)Nc2c(C(=O)N(CCN(C)C)Cc3ccco3)oc3ccccc23)cc1,31*,-4,1,-3,-30
CCc1ccc(CNC(=O)CSc2cc(=O)n(C)c3ccc(Cl)cc23)cc1,-4,x,0,x,x
COC(=O)c1ccn(CSc2cc(Cl)ccc2Cl)n1,-1,3,1,42*,-2
COc1ccnc(Oc2ccc(F)cc2)c1C(=O)N/C=N/OCc1cccc(F)c1,-2,0,3,9,-1
CC(C)CN(C(=O)Cn1nnc(-c2ccc(F)cc2)n1)C1CCS(=O)(=O)C1 (stereo not given),-6,-6,1,55*,-67
CCOc1ccc2nc(N3CCCC(C(=O)Nc4cc(Cl)c(OC)cc4OC)C3)sc2c1 (stereo not given),-4,x,1,x,x
Cc1ccc(CN2CCSc3ccc(C(=O)NCC(C)c4ccccc4)cc32)cc1 (stereo not given),-9,x,x,x,x
CCCOC(=S)NC(=O)c1sc2ccccc2c1Cl,-9,-2,0,31*,-4
Cc1ccc(C(=O)CCNc2ccccc2)o1,-7,-5,0,33*,29
O=C(NCCc1csc2nc(-c3cccc(F)c3)nn12)c1ccc(Br)o1,7,x,-1,x,x
Cc1oc2ccc(O)c(CN3CCCC3)c2c1C(=O)Nc1cccc(Cl)c1C,-4,x,0,x,x
CC(C)N(c1ccccc1)c1ccc(NC(=O)COC(=O)CCN2C(=O)c3cccc([N+](=O)[O-])c3C2=O)cc1,-9,u,-1,-2,61*
Cc1ccc(-c2nc(NCc3ccco3)c3ccccc3n2)cc1,-5,-15,0,-3,-18
CCCCn1c(N)c(N(Cc2ccccc2OC)C(=O)c2ccc([N+](=O)[O-])s2)c(=O)[nH]c1=O,-1,u,0,-23,50*
COc1cc(OC)c(OC)cc1CN1CCN(c2ccccc2OC)CC1,-15,1,0,70*,-21
Cc1sc(NC(=O)CSc2nc(N)n(CC(=O)c3ccccc3)n2)c(C#N)c1C,-24,2,33*,-22,5
Cc1ccccc1CC(=O)N1CCCc2ccccc21,2,-4,0,-1,-1
Cc1ccc(NC(=O)C(=O)NCC(c2cccnc2)N2CCN(Cc3ccccc3)CC2)cc1F (stereo not given),3,x,1,x,x
Cc1onc(C(=O)Nc2sc3c(c2C#N)CCCC3)c1[N+](=O)[O-],-31,-1,37*,-3,-1
O=C(CC1NCCc2ccccc21)Nc1ccccc1 (stereo not given),-19,2,0,-11,-20
CCCN(C(=O)c1c(-c2ccccc2)noc1C)c1c(N)n(Cc2ccccc2)c(=O)[nH]c1=O,-3,0,-1,65*,-2
Cc1ccc(NC(=O)c2cnc(SCC(=O)N3CCOCC3)n(C)c2=O)cc1C,-2,x,1,x,x
O=C(Cn1c(=O)nc(-c2ccccc2F)c2cc(Cl)ccc21)Nc1ccccc1C(F)(F)F,-1,x,2,x,x
